Where “and” joins values, the source holds several entries; their conditions need not be identical. Equal entries are not always repeated. Inconclusive results are not listed. Calls of active or inactive are those of the source. Unless noted, no rule for the calls is given here.
What was measured:
[1] = qHTS profiling for inhibitors of Plasmodium falciparum (HB3) proliferation (AID 743324; active = well fitted curve in the direction sought with a large enough effect; an effect the other way counts as inactive or inconclusive;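 also: 100% = DMSO vehicle wells and 0% = artemisinin-treated control wells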); details: Plasmodium falciparum HB3 blood-stage proliferation; at 28.7 µM (top of the series)
Method in brief: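 SYBR Green fluorescence (485 ex/535 em) of lysed cultures, incubated overnight at room temperature in the dark, quantifies parasite DNA. Infected erythrocytes at 0.3% parasitemia and 2.5% hematocrit were exposed 72 h; values normalized to DMSO and 0.29 uM artemisinin controls.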

[2] = qHTS profiling of the MIPE4 collection as inhibitors of Plasmodium falciparum (DD2) proliferation (AID 743345); details: P. falciparum Dd2 in erythrocytes, SYBR Green DNA, 72 h; at 28.5 µM (top of the series) unless noted
Method in brief: (§1)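 Parasite DNA was quantified by SYBR Green I fluorescence (ex 485, em 535 nm) after overnight lysis in saponin/Triton buffer at room temperature. Cultures at 0.3% parasitemia and 2.5% hematocrit were first exposed to compound for 72 h at 37 C; signals were normalised to artemisinin (0.29 uM) and vehicle wells.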

[3] = qHTS profiling of the MIPE4 collection as inhibitors of Plasmodium falciparum (DD2) proliferation (Rep 2) (AID 743346); details: P. falciparum Dd2 in erythrocytes, SYBR Green DNA, 72 h; at 28.5 µM (top of the series) unless noted
Method in brief: as §1

[4] = qHTS profiling of the MIPE4 collection as inhibitors of Plasmodium falciparum (HB3) proliferation (AID 743347);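 also: plate controls were DMSO vehicle wells for no effect and artemisinin wells for full effect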; details: P. falciparum HB3 in erythrocytes, SYBR Green DNA, 72 h; at 28.5 µM (top of the series) unless noted
Method in brief: as §1

[5] = High-throughput drug toxicity screening in the BPDCN cell line Gen2.2 (AID 1224824); details: Gen2.2 BPDCN cells; at 45.8 µM (top of the series) unless noted;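 also: cells exposed to compounds for 48 h before reading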
Method in brief: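 CellTiter-Glo luminescence after 48 h compound exposure of Gen2.2 cells; percent activity set with DMSO as 100% and bortezomib (9.2 uM final) as 0%. Cells seeded at 500 per well, RPMI + 10% FBS, 37 °C.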

[6] = High-throughput drug toxicity screening in the BPDCN cell line Cal-1 (AID 1224825); details: Cal-1 BPDCN cell viability, qHTS; at 45.8 µM (top of the series) unless noted
Method in brief: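 CellTiter-Glo luminescence after 48 h compound exposure; percent activity scaled with DMSO as 100% and bortezomib (9.2 uM final) as 0%. Cal-1 cells seeded at 500/well in RPMI, 10% FBS, no phenol red.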

[7] = qHTS assay for measurement of the activity of small molecule inhibitors on Zika virus induced Caspase-3 activity in human iPSC derived neural progenitor cells (hNPCs) (AID 1224857; active = well fitted curve in the direction sought with a large enough effect; an effect the other way counts as inactive or inconclusive; also: nearly all actives have a fitted effect of over 65% in size; also: potency is read from the fitted curve at half-maximal effect)
Method in brief: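 Zika virus (2 FFU/cell) infection of human iPSC-derived NPCs, 6 h, following 1 h compound preincubation. Read-out: Caspase-Glo 3/7 luminescence.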

[8] = qHTS Screen of the MIPE 4.0 Collection Against Ewings Sarcoma (TC71) (AID 1259253; active = well fitted curve in the direction sought with a large enough effect; an effect the other way counts as inactive or inconclusive; also: nearly all actives have a fitted effect of over 40% in size; also: potency is read from the fitted curve at half-maximal effect)
Method in brief: (§2)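 Viability screen: 48 h incubation at 37C, 95% humidity, 5% CO2 with serially titrated compound, followed by CellTiter-Glo readout.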

[9] = Identifying Small Molecule Inhibitors of Pancreatic Cancer Stem Cells (A2780, Spheroid) (AID 1259357; active = well fitted curve in the direction sought with a large enough effect; an effect the other way counts as inactive or inconclusive;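 also: spheroids pre-formed over 14 days in stem cell medium on hydrogel; compound exposure lasted 48 h before the ATP luminescence read; 100% = DMSO treated cells and 0% = wells without cells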); details: Potency: A2780 spheroid viability
Method in brief: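 Spheroids grown 14 days in stem cell media on hydrogel-coated nonadherent plates; 2D lines seeded directly. Compounds added after 4 h attachment, 48 h at 37C, 5% CO2; CellTiter-Glo luminescence normalized to DMSO (no inhibition) and no-cell wells (full inhibition).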

[10] = Identifying Small Molecule Inhibitors of Pancreatic Cancer Stem Cells (Panc1, Adherent) (AID 1259362; active = well fitted curve in the direction sought with a large enough effect; an effect the other way counts as inactive or inconclusive;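 also: compound exposure lasted 48 h before the viability read; plate controls were DMSO-treated cells for no effect and cell-free media wells for full effect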); details: Potency: viability
Method in brief: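 Adherent (2D) versus sphere (3D) formats; spheres generated 14 d in SCM beforehand. Compound transferred by pin tool after 4 h, 48 h incubation, CellTiter-Glo endpoint.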

[11] = qHTS profiling of the MIPE4 collection as inhibitors of Plasmodium falciparum (3D7) proliferation (AID 743344);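 also: scaled between DMSO vehicle wells and 0.29 µM artemisinin as full inhibition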; details: P. falciparum 3D7 in erythrocytes, SYBR Green DNA fluorescence, 72 h; at 28.5 µM (top of the series) unless noted
Method in brief: as §1

[12] = qHTS assay for measurement of the activity of small molecule inhibitors on Zika virus induced Caspase-3 activity in human astrocytoma cells (AID 1224859; active = well fitted curve in the direction sought with a large enough effect; an effect the other way counts as inactive or inconclusive;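 also: plate controls were ZIKV-infected untreated cells for no effect and uninfected cells for full effect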)
Method in brief: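 Caspase activation in ZIKV-infected SNB-19 cells (2 FFU/cell, 6 h) measured by Caspase-Glo 3/7 luminescence after 30 min RT; compound pre-incubated 1 h; normalised to uninfected and infected controls.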

[13] = qHTS Screen of the MIPE 4.0 Collection Against Ewings Sarcoma (RDES) (AID 1259252; active = well fitted curve in the direction sought with a large enough effect; an effect the other way counts as inactive or inconclusive; also: nearly all actives have a fitted effect of over 35% in size; also: potency is read from the fitted curve at half-maximal effect)
Method in brief: as §2

[14] = qHTS Screen of the MIPE 4.0 Collection Against Ewings Sarcoma (EW8) (AID 1259255; active = well fitted curve in the direction sought with a large enough effect; an effect the other way counts as inactive or inconclusive; also: nearly all actives have a fitted effect of over 35% in size; also: potency is read from the fitted curve at half-maximal effect;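 as to viability: 100% = DMSO-treated cells and 0% = medium-only wells without cells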)
Method in brief: as §2

[15] = qHTS Screen of the MIPE 4.0 Collection Against Ewings Sarcoma (TC32) (AID 1259256; active = well fitted curve in the direction sought with a large enough effect; an effect the other way counts as inactive or inconclusive; also: nearly all actives have a fitted effect of over 45% in size; also: potency is read from the fitted curve at half-maximal effect)
Method in brief: as §2

[16] = qHTS assay to identify small molecule inhibitors of chordoma cells - UCH-2 (AID 1259356; active = well fitted curve in the direction sought with a large enough effect; an effect the other way counts as inactive or inconclusive; also: % is scaled to controls: 0 for no effect and ±100 for the full control effect)

Q: Which remaining proliferation (% of control), lower = more inhibition [1] does the source give for `O=C(Nc1ccccc1-c1cn2c(CN3CCNCC3)csc2n1)c1cnc2ccccc2n1` here?
A: -2.58% and -1.42%

Q: What about the parasite growth remaining, % of DMSO control (lower = more inhibition) [2] of the same compound?
A: 5.73%

Q: And the parasite growth, % of control (lower = inhibition) [3]?
A: 12.5%

Q: What about the growth, % of control [4] of the same compound?
A: 3.22%

Q: What about the cell viability, % of control (lower = more cytotoxic) [5] of the same compound?
A: 2.56%

Q: And the viability (% of control) [6]?
A: 1.48%

Q: And the Potency [7]?
A: 18.7 µM (active)

Q: And the Potency [8]?
A: 23.5 µM (active)

Q: And the Potency [9]?
A: inactive

Q: And the Potency [10]?
A: inactive

Q: Which parasite growth, % of DMSO control [11] does the source give for `CN(C)c1cc(NC(=O)CNC(C)(C)C)c(O)c2c1C[C@@H]1C[C@H]3[C@H](N(C)C)C(=O)C(C(N)=O)=C(O)[C@@]3(O)C(=O)C1=C2O` here?
A: 83%

Q: What about the parasite growth remaining, % of DMSO control (lower = more inhibition) [2] of the same compound?
A: 90.5%

Q: And the parasite growth, % of control (lower = inhibition) [3]?
A: 106%

Q: And the cell viability, % of control (lower = more cytotoxic) [5]?
A: 142%

Q: And the viability (% of control) [6]?
A: 97.2%

Q: And the Potency [12]?
A: inactive

Q: What about the Potency [13] of the same compound?
A: inactive

Q: And the Potency [8]?
A: inactive

Q: And the Potency [14]?
A: inactive

Q: And the Potency [15]?
A: inactive

Q: For `CCOC1OC(=O)C[C@H]1NC(=O)[C@@H]1CCCN1C(=O)[C@@H](NC(=O)c1ccc(N)c(Cl)c1)C(C)(C)C` (stereo partly specified), which cell viability, % of control (lower = more cytotoxic) [5] is on record?
A: 49.8%

Q: What about the viability (% of control) [6] of the same compound?
A: 16.7%

Q: What about the Potency [12] of the same compound?
A: inactive

Q: What about the Potency [13] of the same compound?
A: inactive

Q: What about the Potency [8] of the same compound?
A: inactive

Q: What about the Potency [14] of the same compound?
A: inactive

Q: What about the Potency [15] of the same compound?
A: inactive

Q: For `O=C1NC(=O)C(=Cc2ccc3nccnc3c2)S1`, which parasite growth, % of DMSO control [11] is on record?
A: 56.7% [at 9.64 µM]

Q: What about the parasite growth remaining, % of DMSO control (lower = more inhibition) [2] of the same compound?
A: 92.6% [at 9.64 µM]

Q: And the parasite growth, % of control (lower = inhibition) [3]?
A: 114% [at 9.64 µM]

Q: And the growth, % of control [4]?
A: 88.4% [at 9.64 µM]

Q: What about the cell viability, % of control (lower = more cytotoxic) [5] of the same compound?
A: 31% [at 23.2 µM]

Q: What about the viability (% of control) [6] of the same compound?
A: 44.1% [at 23.2 µM]

Q: And the Potency [7]?
A: 14.4 µM (active)

Q: And the Potency [13]?
A: 14.4 µM (active)

Q: And the Potency [8]?
A: 11.5 µM (active)

Q: And the Potency [14]?
A: 9.11 µM (active)

Q: Which results are given for `CC(C)n1nc(-c2ccc3oc(N)nc3c2)c2c(N)ncnc21`?
A: parasite growth remaining, % of DMSO control (lower = more inhibition) [2]: 9.14%; parasite growth, % of control (lower = inhibition) [3]: 6.88%; growth, % of control [4]: 4.46%; cell viability, % of control (lower = more cytotoxic) [5]: 1.63%; viability (% of control) [6]: 8.31%; Potency [7]: inactive; Potency [12]: inactive

Q: Which results are given for `Cc1ccc(C(C)(O)c2nc3ccccc3s2)c(C)c1` (stereo unspecified)?
A: parasite growth remaining, % of DMSO control (lower = more inhibition) [2]: 90.2%; parasite growth, % of control (lower = inhibition) [3]: 88.7%; growth, % of control [4]: 95.9%; cell viability, % of control (lower = more cytotoxic) [5]: 129%; viability (% of control) [6]: 6.97%; Potency [7]: inactive; Potency [12]: inactive

Q: For `O=c1cc(-c2ccccc2)oc2cc(O)cc(O)c12`, which parasite growth, % of DMSO control [11] is on record?
A: 48.1%

Q: What about the parasite growth remaining, % of DMSO control (lower = more inhibition) [2] of the same compound?
A: 89.3%

Q: And the parasite growth, % of control (lower = inhibition) [3]?
A: 49.8%

Q: And the growth, % of control [4]?
A: 43.5%

Q: And the cell viability, % of control (lower = more cytotoxic) [5]?
A: 45.9%

Q: What about the viability (% of control) [6] of the same compound?
A: 52.1%

Q: And the Potency [7]?
A: 20.9 µM (active)

Q: What about the Potency [15] of the same compound?
A: inactive

Q: What does the source list for `O=c1c(-c2ccc(O)cc2)coc2cc(O)ccc12`?
A: parasite growth, % of DMSO control [11]: 100%; parasite growth remaining, % of DMSO control (lower = more inhibition) [2]: 102%; parasite growth, % of control (lower = inhibition) [3]: 89.3%; growth, % of control [4]: 89.3%; cell viability, % of control (lower = more cytotoxic) [5]: 119%; viability (% of control) [6]: 109%; Potency [7]: 11.2 µM (active); Potency [13]: 11.8 µM (active); Potency [14]: inactive

Q: Which results are given for `CC(C(=O)O)c1ccc(-c2ccccc2)c(F)c1` (stereo unspecified)?
A: cell viability, % of control (lower = more cytotoxic) [5]: 84.9%; viability (% of control) [6]: 96.9%; Potency [7]: 16.6 µM (active); Potency [13]: 18.7 µM (active); Potency [14]: inactive; Potency [15]: 11.8 µM (active); outcome [16]: inactive

Q: Which remaining proliferation (% of control), lower = more inhibition [1] does the source give for `CCc1ccc(OCc2ccccc2C(=O)Nc2ccc3nc(C)cc(N)c3c2)cc1` here?
A: 0.0187%

Q: And the parasite growth, % of DMSO control [11]?
A: 5.35%

Q: What about the parasite growth remaining, % of DMSO control (lower = more inhibition) [2] of the same compound?
A: 6.22%

Q: What about the growth, % of control [4] of the same compound?
A: 10%

Q: What about the cell viability, % of control (lower = more cytotoxic) [5] of the same compound?
A: 7.97%

Q: And the viability (% of control) [6]?
A: 4.73%

Q: And the Potency [7]?
A: inactive

Q: And the Potency [13]?
A: 9.35 µM (active)

Q: And the Potency [8]?
A: 7.43 µM (active)

Q: What about the Potency [14] of the same compound?
A: 7.43 µM (active)

Q: And the Potency [15]?
A: 9.35 µM (active)
